Rows were chosen to be rich in hits. Some 0.49% of all compounds tested hit in one or more screens of this group.
Epigenetic derep = epigenetic control regulation, reporter derepression; Potency, µM (highest dose often 53.9 µM), hits mostly activators; murine LDR cells, GFP reporter derepression, 30 h; actives 0.2% (n = 280,000); further: nearly all actives have a fitted effect of over 60% in size
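Readout is the number of GFP-expressing murine LDR cells, counted by cytometry following washing. Cells were treated with compound for 30 h at 37 C; the stably integrated CMV-GFP locus is normally silent.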
Vif-A3F inh = Vif-A3F binding inhibition; AID 602313; HeLa A3F-eYFP + Vif (tagged APOBEC3F with the HIV-1 protein that degrades it), YFP fluorescence increase; actives 0.2% (n = 390,000); Potency, µM (titrated, usually from 46.1 µM); further: nearly all actives have a fitted effect of over 65% in size
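HeLa cells stably expressing A3F-eYFP plus Vif, plated and incubated overnight at 37 deg C, then exposed to compounds overnight at 37 deg C. Blocked degradation read as raised yellow fluorescence (Ex 488/Em 500-530).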
Anesthetic bind = binds horse apoferritin like a general anesthetic; AID 485281; actives 0.074% (n = 350,000); apoferritin/1-aminoanthracene competitive binding, fluorescence; Potency, µM (titrated, usually from 77.5 µM), usual class: inhibitors; further: nearly all actives have a fitted effect of over 20% in size
Target sequence (P02791 2-175 limits assumed): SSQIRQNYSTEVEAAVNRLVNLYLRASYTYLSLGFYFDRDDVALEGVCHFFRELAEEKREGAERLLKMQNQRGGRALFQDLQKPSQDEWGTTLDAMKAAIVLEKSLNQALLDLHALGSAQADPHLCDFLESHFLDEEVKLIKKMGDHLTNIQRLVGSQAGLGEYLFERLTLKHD
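Steps: apoferritin (10 uM) was premixed with half-saturated 1-AMA in PBS, compounds were pin-transferred, plates stood 10 min at room temperature, fluorescence was read at 380/535 nm, and curves were fitted with a Hill equation.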
Vif-A3G inh = inhibitors of Vif-APOBEC3G interaction | HeLa A3G-eYFP + Vif (tagged APOBEC3G with the HIV-1 protein that degrades it), YFP fluorescence, overnight | Potency, µM (doses to about 46.1 µM), most hits filed as inhibitors | actives 0.076% (n = 410,000) | AID 602310; further: nearly all actives have a fitted effect of over 60% in size
Target sequence (Q9HC16 whole entry, looked up): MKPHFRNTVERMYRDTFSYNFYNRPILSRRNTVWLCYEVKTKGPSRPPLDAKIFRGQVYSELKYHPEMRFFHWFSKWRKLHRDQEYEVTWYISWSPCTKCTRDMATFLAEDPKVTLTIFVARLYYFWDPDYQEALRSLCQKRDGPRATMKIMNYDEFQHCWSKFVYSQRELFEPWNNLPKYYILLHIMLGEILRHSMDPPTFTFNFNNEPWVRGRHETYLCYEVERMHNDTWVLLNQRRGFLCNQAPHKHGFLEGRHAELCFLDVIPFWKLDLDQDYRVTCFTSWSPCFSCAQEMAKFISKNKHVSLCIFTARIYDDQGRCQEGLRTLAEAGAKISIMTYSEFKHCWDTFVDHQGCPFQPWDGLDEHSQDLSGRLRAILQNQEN
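HeLa cells stably expressing Vif and C-terminally eYFP-tagged A3G, seeded overnight at 37 deg C, then exposed to compound by pintool overnight at 37 deg C. Rise in yellow fluorescence (Ex 488/Em 500-530, Acumen) marks blocked Vif-driven A3G degradation.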
LDHA block = inhibitors of human lactate dehydrogenase A; P00338; purified LDHA, NADH/diaphorase-resazurin fluorescence; stronger effect = lower value; activity change, % (values are at about 110 or 230 µM); actives 0.15% (n = 480,000); in the data active means activity change below about -30%; inconclusive means mostly about -25% to -30%
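Human LDH5 at 2 nM final in Tris HCl pH 7.4 with 0.06 mM NADH and 0.2 mM pyruvate, reacted 5 minutes at room temperature. Remaining NADH coupled via diaphorase/resazurin; resorufin fluorescence read at 0 and 20 minutes, normalized to enzyme-free and DMSO wells.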
Hits are given with their value; . = inactive; ? = inconclusive; / = no result shown; ! = not confirmed by another sample. Unless noted, the call rests on the fitted dose curve; in most records, active means well fitted curve in the direction sought with a large enough effect; inconclusive means small, poorly fitted or top-dose-only effect, or another doubt; inactive means no such curve, though single readings can be large; an effect the other way counts as inactive or inconclusive.

SMILES | Epigenetic derep | Vif-A3F inh | Anesthetic bind | Vif-A3G inh | LDHA block
C/C(C/C(C)=C1/SC(=S)NC1=O)=C1\SC(=S)NC1=O | . | . | . | . | -34
O=C1ON=C(c2ccccc2[N+](=O)[O-])/C1=C/c1cccc([N+](=O)[O-])c1O | / | . | / | . | .
N#C/C(=C\c1ccc(O)c(O)c1)C(=O)N1CCCC1 | . | . | . | . | .
O=C(NNC(=O)C1CC2CCC1C2)c1ccccc1 (configuration not stated) | . | . | . | . | .
N#C/C(=C\c1ccc(O)c(O)c1)C(=O)c1ccc(O)c(O)c1 | . | . | / | . | -90
COc1ccc2[nH]c3c(c2c1)CCNC3C1CC=C(C)CC1 (configuration not stated) | . | . | . | ? | .
Cc1ccc(CCNC(=O)c2cc3c(s2)-c2ccccc2OC3)cc1 | . | . | . | . | -36
CCC(Sc1nncn2c1cc1sccc12)C(=O)Nc1cccc(OC)c1 (configuration not stated) | . | . | . | . | .
CSc1ccccc1NC(=O)CNCCCN1CCOCC1 | . | . | . | . | -36
COc1ccc(OC)c(S(=O)(=O)N2CCN(CC(O)CN3CCOCC3)CC2)c1 (configuration not stated) | / | . | / | . | .
CCOC(=O)N1CCN(C(=O)CSc2ccc3nnc(-c4ccccn4)n3n2)CC1 | . | . | . | . | .
O=C(NCCN1CCOCC1)c1ccc(=O)n(Cc2ccc(Cl)cc2)c1 | . | . | . | . | .
c1ccc2nc3c(cc2c1)CCCC3 | / | / | / | . | .
CCOc1ccc(NC(=O)C2CCN(c3nc4ccccc4nc3OC)CC2)cc1 | / | / | / | / | .
Cc1[nH]c2ccccc2c1N=Nc1ccc(F)cc1 | . | . | ? | . | .
O=C(O)C1=CC(=C(c2ccc(O)c(C(=O)O)c2)c2ccc(O)c(C(=O)O)c2)C=CC1=O | . | / | / | / | -75
Cc1cc(C)c2cc3c(N)c(C(=O)Nc4c(C)[nH]c(=O)[nH]c4=O)sc3nc2c1 | . | 22µM | . | ? | .
CC1=C(c2ccc(C)c(C)c2)S(=O)(=O)N(CC(=O)NCc2ccccc2)C1=O | / | / | / | / | .
COCCNC(=S)N/N=C(\C)c1ccc(OC(F)F)cc1 | . | 25µM | . | . | .
CCOc1ccc(OCC)c(Nc2nc3ccc(Cl)cc3n3cnnc23)c1 | 22µM | / | . | / | .
Clc1cccc(OCCCCCN2CCOCC2)c1 | / | . | . | . | .
COc1cc(Cl)c(/C=C(/C#N)c2ccc(Cl)cc2)cc1OC | / | / | / | / | .
CC1=CN2C(=N)/C(=C/c3ccc([N+](=O)[O-])o3)C(=O)N=C2S1 | ? | ? | . | 22.4µM | .
O=C1ON=C(c2ccc(Cl)c([N+](=O)[O-])c2)/C1=C/c1cccc([N+](=O)[O-])c1O | / | . | / | . | -31
C=CCNC(=O)NC(=O)CN(C)CCCc1ccccc1 | / | / | / | / | .
SMILES | Epigenetic derep | Vif-A3F inh | Anesthetic bind | Vif-A3G inh | LDHA block
O=C(NCc1cc(C(F)(F)F)ccc1Cl)c1cccc2c1C(=O)c1ccc(N3CCOCC3)cc1S2(=O)=O | / | 10µM | / | . | .
CCN1CCN(CCOc2ccccc2-c2ccccc2)CC1 | . | . | . | . | -34
NS(=O)(=O)c1ccc(O)c(NC(=O)c2ccc([N+](=O)[O-])cc2)c1 | . | . | . | . | -57.2
Cn1c(O)c(C2=c3ccccc3=NC2=O)sc1=Nc1ccc(Cl)cc1 | . | . | . | . | .
CN(C)c1ccc(-c2c3ccccc3nc3ccccc23)cc1 | / | / | / | . | .
COCCNC(=O)CN(Cc1ccccc1)S(=O)(=O)c1ccc2nc(C)sc2c1 | / | . | . | . | .
C=C(C(=O)c1ccccc1)C(C)C(=C)C(=O)c1ccccc1 | . | ? | ? | 5µM | .
Cc1nn(-c2ccc(N3CCCC3)nn2)c(C)c1CCC(=O)NCc1ccc(OC(C)C)cc1 | . | . | . | . | .
COC(=O)Cn1cc(/C=C/c2cc[n+](C)cc2)c2ccccc21 | / | ? | . | . | .
COc1ccc(C(=O)Nc2sc3c(c2C#N)CCN(C(C)=O)C3)cc1 | . | . | . | 10µM | .
O=S(=O)(c1cc(F)cc(F)c1)N1CCN(Cc2ccc3c(c2)CCO3)CC1 | / | / | / | / | .
FC(F)(F)c1nnc2ccc(N3CCCCC3)nn12 | / | . | / | . | .
CN(C)c1nc2ccccc2c(N)c1-c1ccccc1 | . | . | . | . | -38
O=C(Nc1cc(Cl)ccc1Cl)c1cc([N+](=O)[O-])cc(Br)c1O | / | / | / | . | -54
COc1ccc(CC(=O)Nc2nc3ccccc3[nH]2)cc1 | . | . | / | . | .
Nc1n[nH]c2ccccc12 | . | . | . | . | .
O=C1/C(=C/c2ccc([N+](=O)[O-])cc2)Oc2cc(O)ccc21 | / | 22µM | . | . | .
O=C1COc2ccc(C(=O)CSc3nc4ccccc4c(=O)n3-c3ccc(Cl)c(Cl)c3)cc2N1 | ? | 10µM | . | ? | .
O=C(NCCc1ccc(F)cc1)c1cccc2c1C(=O)c1ccc(N3CCC(Cc4ccccc4)CC3)cc1S2(=O)=O | / | ? | / | ? | .
CC(NC(=O)c1cc2ccccc2o1)C(=O)O (configuration not stated) | . | . | . | . | .
O=C(NC1CCN(S(=O)(=O)c2ccc(F)cc2)CC1)c1cccnc1 | / | . | . | . | .
COC(=O)CNC(=O)[C@@]1(C)C=C[C@@H](Cc2ccccc2)N1C(C)=O | . | / | . | / | /
COc1cc2ccccc2nn1 | . | . | . | . | .
CN(Cc1ccccc1)Cc1nc2c(c(=O)n(C)c(=O)n2C)n1CCc1ccccc1 | / | . | / | . | -31!
CC(C)(C)c1ccc(S(=O)(=O)c2cnc(SCC(=O)Nc3ccc(F)c(Cl)c3)[nH]c2=O)cc1 | . | . | ? | . | -49
SMILES | Epigenetic derep | Vif-A3F inh | Anesthetic bind | Vif-A3G inh | LDHA block
CSc1ccccc1NC(=O)CSCc1nc2sc(C)c(C)c2c(=O)[nH]1 | / | . | / | . | .
CC[N+](C)(C)c1ccc(/C=C/c2ccncc2)cc1 | / | / | / | 10µM | /
CCc1ccc(CNC(=O)Cn2nc(-c3ccc(Cl)cc3)ccc2=O)cc1 | . | . | 16µM | . | .
O=C1NC(=Nc2ccccc2Cl)S/C1=C\c1cc([N+](=O)[O-])ccc1O | / | ? | ? | 12.6µM | .
Cn1nc(C(=O)Nc2cc(Cl)cc(Cl)c2)c2ccccc2c1=O | / | / | / | / | .
CC(=O)OCCn1c([N+](=O)[O-])cnc1C=[N+]([O-])C1CCCCC1 | / | . | / | . | .
O=c1c2ccccc2nnn1Cc1ccccc1Cl | . | . | 14µM | . | .
CC(=O)N1CCc2c(sc(NC(=O)c3ccc([N+](=O)[O-])o3)c2C#N)C1 | 11µM | . | . | . | .
O=C(Cn1nc(-c2ccc(Cl)cc2)ccc1=O)NCCc1ccccc1 | . | . | 7.9µM | . | .

High-throughput results as filed in PubChem BioAssay.
